Holding throughout (conditions): mRNA level, 48 h; actives raise or lower the signal
Read-out in test [1]: Insulin Like Growth Factor 1 (IGF1), IGF1 (gene 3479)
Nature of the test: LTEA_HepaRG_IGF1: Life Technologies and Expression Analysis (LTEA) Assay for Insulin Like Growth Factor 1 (IGF1) using HepaRG (AID 2283506). The method in brief:
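Differentiated human HepaRG cells were dosed for 48 h in serum-free induction medium with 0.5% DMSO, eight half-log concentrations up to 100 uM, in duplicate. IGF1 mRNA was quantified by qRT-PCR normalized to ACTB, GAPDH, POLR2A; bidirectional fitting versus DMSO.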

Read-out in test [2]: Intercellular Adhesion Molecule 1 (ICAM1), ICAM1 (gene 3383)
Nature of the test: LTEA_HepaRG_ICAM1: Life Technologies and Expression Analysis (LTEA) Assay for Intercellular Adhesion Molecule 1 (ICAM1) using HepaRG (AID 2283507). The method in brief:
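Using the human liver line HepaRG, compounds are tested in duplicate over 48 h at concentrations up to 100 uM. Expression is determined by TaqMan qRT-PCR, normalized to endogenous controls, and analysed relative to 0.5% DMSO vehicle.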

Read-out in test [3]: Insulin-like growth factor-binding protein 1 (IGFBP1), IGFBP1 (gene 3484)
In words: LTEA_HepaRG_IGFBP1: Life Technologies and Expression Analysis (LTEA) Assay for Insulin-like growth factor-binding protein 1 (IGFBP1) using HepaRG (AID 2283508). In short, it runs like this:
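HepaRG, 48 h, 8 conc. (max 100 uM, half-log), duplicates, 0.5% DMSO. Readout: TaqMan qRT-PCR, ACTB/GAPDH/POLR2A normalisation. Fit: bidirectional vs DMSO.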

Read-out in test [4]: Interleukin 6 (IL6), IL6 (gene 3569)
Nature of the test: LTEA_HepaRG_IL6: Life Technologies and Expression Analysis (LTEA) Assay for Interleukin 6 (IL6) using HepaRG (AID 2283509). The method in brief: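 Differentiated human HepaRG cells, plated 48 h then switched to serum-free induction medium, were exposed in duplicate for 48 h to eight half-log concentrations up to 100 uM in 0.5% DMSO. IL6 mRNA measured by qRT-PCR, normalized to ACTB/GAPDH/POLR2A.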

Read-out in test [5]: Interleukin 6 Receptor (IL6R), IL6R (gene 3570)
Nature of the test: LTEA_HepaRG_IL6R: Life Technologies and Expression Analysis (LTEA) Assay for Interleukin 6 Receptor (IL6R) using HepaRG (AID 2283510). The method in brief: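 Differentiated human HepaRG cells, plated 48 h then switched to serum-free induction medium, were dosed in duplicate for 48 h at eight half-log concentrations up to 100 uM in 0.5% DMSO. IL6R mRNA quantified by qRT-PCR, normalized to ACTB/GAPDH/POLR2A; bidirectional fit versus DMSO.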

Read-out in test [6]: Potassium channel subfamily K member 1 (KCNK1), KCNK1 (gene 3775)
In words: LTEA_HepaRG_KCNK1: Life Technologies and Expression Analysis (LTEA) Assay for Potassium channel subfamily K member 1 (KCNK1) using HepaRG (AID 2283511). The method in brief: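 Differentiated human HepaRG cells in serum-free induction medium were exposed in duplicate for 48 h to 8 half-log concentrations up to 100 uM in 0.5% DMSO. KCNK1 mRNA was measured by TaqMan qRT-PCR, normalized to ACTB, GAPDH and POLR2A, and fitted bidirectionally versus DMSO.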

Read-out in test [7]: Keratin 19 (KRT19), KRT19 (gene 3880)
Nature of the test: LTEA_HepaRG_KRT19: Life Technologies and Expression Analysis (LTEA) Assay for Keratin 19 (KRT19) using HepaRG (AID 2283512). In short, it runs like this: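 Readout is qRT-PCR of KRT19 mRNA, normalized to ACTB, GAPDH and POLR2A, from HepaRG cells treated 48 h with eight-point half-log dilutions topping at 100 uM. Activity in either direction is scored relative to 0.5% DMSO vehicle.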

Read-out in test [8]: JUN Transcription Factor, JUN (gene 3725)
Nature of the test: LTEA_HepaRG_JUN: Life Technologies and Expression Analysis (LTEA) Assay for JUN Transcription Factor using HepaRG (AID 2283513). The method in brief:
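Differentiated HepaRG cells were exposed to chemicals for 48 h in serum-free induction medium, 8 concentrations from 100 uM in half-log steps, 0.5% DMSO vehicle, in duplicate. JUN mRNA was quantified by TaqMan qRT-PCR, normalized to ACTB, GAPDH, POLR2A.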

Read-out in test [9]: Lipase C (LIPC), LIPC (gene 3990)
In words: LTEA_HepaRG_LIPC: Life Technologies and Expression Analysis (LTEA) Assay for Lipase C (LIPC) using HepaRG (AID 2283514). The method in brief:
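Differentiated human HepaRG cells in serum-free induction medium were exposed in duplicate for 48 h to eight concentrations (top 100 uM, half-log steps, 0.5% DMSO). LIPC mRNA was quantified by TaqMan qRT-PCR, normalized to ACTB, GAPDH and POLR2A, with bidirectional fitting versus DMSO.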

Read-out in test [10]: Lipoprotein lipase (LPL), LPL (gene 4023)
Nature of the test: LTEA_HepaRG_LPL: Life Technologies and Expression Analysis (LTEA) Assay for Lipoprotein lipase (LPL) using HepaRG (AID 2283515). The method in brief: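 Differentiated human HepaRG cells in serum-free induction medium were exposed in duplicate for 48 h to eight half-log concentrations (top 100 uM) in 0.5% DMSO. LPL mRNA was quantified by TaqMan qRT-PCR, normalized to ACTB, GAPDH and POLR2A.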

Read-out in test [11]: MicroRNA 122 (MIR122), gene 406906
Nature of the test: LTEA_HepaRG_MIR122: Life Technologies and Expression Analysis (LTEA) Assay for MicroRNA 122 (MIR122) using HepaRG (AID 2283516). Note: the transcript read is the microRNA miR-122. The method in brief:
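Differentiated human HepaRG cells were exposed 48 h in serum-free induction medium to eight half-log concentrations (top 100 uM, 0.5% DMSO). Transcript level was measured by TaqMan qRT-PCR, normalized to ACTB, GAPDH and POLR2A, and fitted bidirectionally versus DMSO.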

Read-out in test [12]: matrix metalloproteinase-10 (MMP10), MMP10 (gene 4319)
In words: LTEA_HepaRG_MMP10: Life Technologies and Expression Analysis (LTEA) Assay for matrix metalloproteinase-10 (MMP10) using HepaRG (AID 2283517). The method in brief: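 HepaRG, collagen I, ~100,000 cells/well; serum-free induction medium; 48 h exposure, duplicate, 8-pt half-log to 100 uM, 0.5% DMSO. Readout: TaqMan qRT-PCR, normalized to ACTB/GAPDH/POLR2A; bidirectional fit vs DMSO.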

Read-out in test [13]: MYC, MYC (gene 4609)
In words: LTEA_HepaRG_MYC: Life Technologies and Expression Analysis (LTEA) Assay for MYC using HepaRG (AID 2283518). The method in brief: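 Expression changes were scored by TaqMan qRT-PCR with ACTB, GAPDH and POLR2A normalization. Cultures in serum-free induction medium received duplicate 8-point concentration series, highest 100 uM, for 48 h; DMSO (0.5%) served as baseline.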

Read-out in test [14]: Paternally Expressed 10 (PEG10), PEG10 (gene 23089)
In words: LTEA_HepaRG_PEG10: Life Technologies and Expression Analysis (LTEA) Assay for Paternally Expressed 10 (PEG10) using HepaRG (AID 2283520). In short, it runs like this:
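Differentiated HepaRG cells, plated 48 h then switched to serum-free induction medium, were exposed in duplicate for 48 h to eight half-log concentrations topping at 100 uM in 0.5% DMSO. PEG10 mRNA was quantified by TaqMan qRT-PCR, normalised to ACTB, GAPDH and POLR2A.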

Read-out in test [15]: Protein phosphatase 2A (PPP2R4), PTPA (gene 5524)
Nature of the test: LTEA_HepaRG_PPP2R4: Life Technologies and Expression Analysis (LTEA) Assay for Protein phosphatase 2A (PPP2R4) using HepaRG (AID 2283522). The method in brief: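 Differentiated HepaRG cells in serum-free induction medium were exposed in duplicate for 48 h to eight concentrations, top 100 uM with half-log dilutions, in 0.5% DMSO. PPP2R4 mRNA was quantified by TaqMan qRT-PCR, normalized to ACTB, GAPDH and POLR2A.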

Read-out in test [16]: Phosphatase and tensin (PTEN), PTEN (gene 5728)
Nature of the test: LTEA_HepaRG_PTEN: Life Technologies and Expression Analysis (LTEA) Assay for Phosphatase and tensin (PTEN) using HepaRG (AID 2283523). In short, it runs like this:
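Differentiated human HepaRG cells, plated 48 h then switched to serum-free induction medium, were exposed in duplicate for 48 h to eight half-log concentrations up to 100 uM in 0.5% DMSO. PTEN mRNA measured by TaqMan qRT-PCR, normalized to ACTB/GAPDH/POLR2A, bidirectional fit versus DMSO.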

Read-out in test [17]: solute carrier (SLC22A1), SLC22A1 (gene 6580)
In words: LTEA_HepaRG_SLC22A1: Life Technologies and Expression Analysis (LTEA) Assay for solute carrier (SLC22A1) using HepaRG (AID 2283524). In short, it runs like this: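 Human HepaRG cells were plated 48 h, switched to serum-free induction medium, then exposed in duplicate for 48 h to 8-point half-log series from 100 uM in 0.5% DMSO. SLC22A1 mRNA measured by qRT-PCR, normalized to ACTB/GAPDH/POLR2A, fitted bidirectionally versus DMSO.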

Read-out in test [18]: Pyruvate Dehydrogenase Kinase 4 (PDK4), PDK4 (gene 5166)
In words: LTEA_HepaRG_PDK4: Life Technologies and Expression Analysis (LTEA) Assay for Pyruvate Dehydrogenase Kinase 4 (PDK4) using HepaRG (AID 2283525). The method in brief: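 Differentiated human HepaRG cells, pre-cultured 48 h, were exposed in duplicate for 48 h in serum-free induction medium to eight half-log concentrations up to 100 uM in 0.5% DMSO. PDK4 mRNA was quantified by qRT-PCR, normalized to ACTB, GAPDH and POLR2A, bidirectional fitting versus DMSO.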

Read-out in test [19]: matrix metalloproteinase-3 (MMP3), MMP3 (gene 4314)
In words: LTEA_HepaRG_MMP3: Life Technologies and Expression Analysis (LTEA) Assay for matrix metalloproteinase-3 (MMP3) using HepaRG (AID 2283519). The method in brief:
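Differentiated human HepaRG cells, plated 48 h on collagen I, were exposed in duplicate for 48 h in serum-free induction medium to eight half-log concentrations up to 100 uM in 0.5% DMSO. MMP3 mRNA was quantified by TaqMan qRT-PCR, normalised to ACTB, GAPDH and POLR2A.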

Read-out in test [20]: Nuclear factor NF-kappa-B p105 subunit (Homo sapiens) (UniProt P19838)
In words: LTEA_HepaRG_NFKB1: Life Technologies and Expression Analysis (LTEA) Assay for Nuclear Factor Kappa B Subunit 1 (NFKB1) using HepaRG (AID 2283521).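 Note: TaqMan qRT-PCR transcript normalised to ACTB GAPDH and POLR2A housekeeping genes.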 In short, it runs like this:
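HepaRG, 48 h exposure; 8-pt half-log series from 100 uM in 0.5% DMSO; duplicates. Readout: NFKB1 mRNA by qRT-PCR (Fluidigm arrays), housekeeping-normalized. Gain/loss fit vs DMSO baseline.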

The source made the active and inactive calls. Rule for the calls: active = hit-call score of the fitted dose curve at least 0.9, where 1 is the maximum; inactive = score below 0.9.

Sequence of Nuclear factor NF-kappa-B p105 subunit (Homo sapiens) (P19838 whole entry, looked up): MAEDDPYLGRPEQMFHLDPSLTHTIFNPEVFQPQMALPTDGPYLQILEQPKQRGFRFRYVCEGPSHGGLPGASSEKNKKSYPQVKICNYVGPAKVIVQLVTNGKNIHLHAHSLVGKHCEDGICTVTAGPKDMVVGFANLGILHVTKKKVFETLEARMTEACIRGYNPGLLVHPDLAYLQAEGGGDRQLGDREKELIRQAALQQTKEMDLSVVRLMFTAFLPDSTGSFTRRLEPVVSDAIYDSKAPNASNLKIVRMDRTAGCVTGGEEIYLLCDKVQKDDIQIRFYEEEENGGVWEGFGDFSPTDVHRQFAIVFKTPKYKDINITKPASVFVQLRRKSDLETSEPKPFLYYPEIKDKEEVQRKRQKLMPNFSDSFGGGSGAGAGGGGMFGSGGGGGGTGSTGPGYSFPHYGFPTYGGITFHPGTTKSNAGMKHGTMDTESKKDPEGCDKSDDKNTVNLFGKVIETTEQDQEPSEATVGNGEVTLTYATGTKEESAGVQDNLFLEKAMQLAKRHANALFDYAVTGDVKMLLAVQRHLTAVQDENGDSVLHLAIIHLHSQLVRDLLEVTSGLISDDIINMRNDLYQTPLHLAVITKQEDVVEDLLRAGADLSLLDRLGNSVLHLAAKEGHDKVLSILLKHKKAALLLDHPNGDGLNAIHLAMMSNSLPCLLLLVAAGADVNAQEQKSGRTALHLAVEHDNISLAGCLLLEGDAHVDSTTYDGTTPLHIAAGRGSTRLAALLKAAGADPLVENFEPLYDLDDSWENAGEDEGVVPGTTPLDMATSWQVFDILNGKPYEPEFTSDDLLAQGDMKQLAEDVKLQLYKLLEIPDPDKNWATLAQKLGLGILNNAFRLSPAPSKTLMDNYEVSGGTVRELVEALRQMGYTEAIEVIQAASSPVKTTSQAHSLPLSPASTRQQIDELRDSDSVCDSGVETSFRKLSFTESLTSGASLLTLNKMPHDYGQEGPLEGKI

Turning to `CC(=O)OC/C=C(\C)CCC=C(C)C`, the call in test [1], in [2], in [3], in test [4], in test [5] and in [6] was inactive. For the same molecule, the result in [7], in test [8], in test [9], in [10], in [11] and in test [12] was inactive. In addition, the molecule was called inactive in [13], in test [14], in test [15], in test [16], in test [17] and in [18].

One may read the AC50 as the concentration at which the activity in the assay is half-maximal. For `c1cc(-c2ccncc2)ccn1`, the call in test [1], in test [2], in test [3], in test [4], in test [5] and in test [6] was inactive. Further, the result in test [7], in test [8], in [9], in test [10], in test [11] and in test [12] was inactive. Further, the outcome in test [14], in test [20], in test [15], in test [16], in [17] and in [18] was inactive. Also, the AC50 in [19] is 17.6 µM (active).

On to `Cc1ccc(Cl)cc1`, for which the result in test [1], in [2], in test [3], in test [4], in test [5] and in test [6] was inactive. The molecule was classed as inactive in [7], in test [8], in test [9], in test [10], in test [11] and in test [12]. For the same molecule, the result in [13], in [14], in test [15], in test [17] and in [18] was inactive.

For `Clc1cc(Cl)c(Cl)cc1Cl`, the molecule was called inactive in test [1], in test [2], in test [3], in [4], in [5] and in [7]. The call in test [8], in test [9], in test [10], in test [11], in test [12] and in test [13] was inactive. The molecule was called inactive in test [19], in test [14], in [20], in [15], in test [16] and in test [17]. In addition, the outcome in [18] was inactive.

The values are drawn from PubChem BioAssay (EPA / NIEHS).
